Assay results reported in PubChem BioAssay AID493200 (National Center for Advancing Translational Sciences (NCATS), 2011).
Inconclusive results are not listed. Unmarked numbers belong to inactive results. Active and inactive are the calls of the source. Calls follow the shape of the dose curve; as a rule, active = well fitted activation curve with a large enough effect; inconclusive = small, poorly fitted or top-dose-only effect; inactive = no such curve, though single readings can be large or run the other way.

Experiment: qHTS Assay for Rab9 Promoter Activators: Initial hit validation from the primary screen; as to activation: % of control where 0% means no effect
Conditions: Huh7 Rab9 promoter luciferase reporter, 24 h; series mostly up to 46.1 µM; activation: at the top concentration
From the text: NIH Chemical Genomics Center [NCGC] NIH Molecular Libraries Probe Production centers Network [MLPCN] MLPCN Grant: MH089537-01 Assay Submitter (PI): Yiannis A. Ioannou NCGC Assay Overview: Niemann Pick Type C (NPC) is a rare neurodegenerative lipidosis that is characterized by lipid storage in the endosomal/lysosomal system. Treatment modalities for this devastating disease are currently non-existent due to the severe obstacles associated with accessing the central nervous system with proteins or genes (Ioannou, 2000). We have developed a new paradigm, termed "Orphan Receptor Bypass Therapy" (ORByT), to address these disorders. This paradigm posits the existence of endogenous "suppressor" proteins whose expression can dramatically improve LSD pathogenesis. The goal is the identification/discovery of small chemical compounds that can modulate the expression of these proteins and provide a new treatment modality for these devastating disorders. One such protein whose overexpression reverses aspects of the NPC phenotype is Rab9. We have developed and optimized a cell based luciferase reporter assay in 1536 well format for the identification of up-regulators of the Rab9 promoter. This assay presents data on the validation of hits from the primary screen.
The Rab9 promoter is cloned in front of the luciferase reporter gene, therefore […] promoter activation results in luciferase expression. Frozen stock of the Rab9 promoter transfected Huh7 cells were obtained from the laboratory of Dr. Yiannis Ioannou (The Mount Sinai School of Medicine, New York, NY). Cells were propagated and maintained at NCGC in medium containing RPMI-1640 supplemented with 10% FBS, 2mM L-glutamine, and 50ug/ml penicillin/streptomycin. Cells were harvested in and plated for assays in OP-MEM I reduced-serum medium supplemented with 10% FBS. The Amplite luciferase reporter gene assay kit was purchased from ABD Bioquest and prepared/stored according to manufacturers recommendations. qHTS Assay Setup: 1.Dispensed 5ul of Huh7 cells stably expressing Rab9-luciferase at a density of 1500 cells per well 1536-well plates. 2.Incubate cells at 37C, 5% CO2, and 95% humidity for 2 hours. 3.Transferred 23nl per well of compound in DMSO solution. 4.Incubated at 37C, 5% CO2, and 95% humidity for 24 hours. 5.Dispensed 3ul per well of Amplite reagent(ABD Bioquest) per well. 6.Incubate at ambient for 10 minutes. 7.Read using the luminescence protocol on the ViewLux plate reader (Perkin Elmer).
Potency is read from the fitted curve at half-maximal effect.

Compound | activation [%] | Potency
COCCNC(=O)CN1C(=O)NC(c2ccccc2)(c2ccccc2)C1=O | -2.37 | 
COc1ccc(C(c2nnnn2CCc2ccccc2)N2CCN(C3CCCC3)CC2)cc1 (stereo not given) | -10.4 | 
CCC(=O)Nc1cc(-c2cc3ccccc3oc2=O)ccc1OC |  | 791 nM (active)
O=C(COc1ccccc1F)Nc1ccc(-c2nc3ccccc3s2)cc1 |  | 223 nM (active)
CCCc1cc(C(=O)Nc2ccccc2SC)no1 |  | 25000 nM (active)
NNC(=O)c1cccc(S(=O)(=O)Nc2cc(Cl)ccc2Cl)c1 | -1.11 | 
C=CCc1ccc(OCCOCCNCCOC)c(OC)c1 | -10.5 | 
OCCC1CN(Cc2nc3ccccc3s2)CCN1C1CCCC1 (stereo not given) | -5.07 | 
CN(C)/C=N/c1c(C#N)cnn1-c1nc2ccccc2s1 | 15.4 | 
CCC(C)(C)NC(=O)C(c1ccc(OC)cc1)N(Cc1cccs1)C(=O)CCC(=O)Nc1cc(C)on1 (stereo not given) | -17.8 | 
COc1ccc(NC(=S)NNC(=O)c2cccs2)cc1 |  | 31500 nM (active)
Cc1ccc(S(=O)(=O)/N=C2\C=C(Nc3cccc(C(=O)O)c3)C(=O)c3ccccc32)cc1 | -45.7 | 
NC(=O)C1(NC(=O)[C@@H]2CC3(CC(c4cccc(NC(=O)[C@@H]5CCC(=O)N5)c4)=NO3)CN2C(=O)c2ccccc2)CC1 (stereo not given in full) | 6.9 | 
CNC(=O)Cn1nc(C)c2ccccc2c1=O | -1.21 | 
O=C(CCc1cccc(Cl)c1)NC1CCCN(Cc2ccccc2F)C1 (stereo not given) | -12.7 | 
Cc1ccc2nc(Nc3ccc(Cl)cc3)c3nncn3c2c1 | -3.26 | 
O=C(CCS(=O)(=O)c1ccccc1)Nc1ccc(-c2nc3ccccc3s2)cc1 |  | 223 nM (active)
COCc1cc(C)nc(N/N=C/c2ccc(-c3ccc(Cl)cc3[N+](=O)[O-])o2)c1C#N | 12.7 | 
COC(=O)c1ccc(NC(=O)c2ccc3nc(C)sc3c2)cc1 |  | 560 nM (active)
COc1ccc(-n2c(N)c(C(=O)NCc3ccco3)sc2=S)cc1 | 2.44 | 

Compound | activation [%] | Potency
COc1ccc(NC(=O)Nc2ccc(Cc3ccncc3)cc2)cc1OC | -23.6 | 
O=C(NCC1CCCO1)C(c1ccc(F)cc1)N(Cc1ccc2c(c1)OCO2)C(=O)c1ccc(CN2CCOCC2)o1 (stereo not given) | -4.25 | 
Cc1nc2sc(C(=O)OC(C)C)c(N)c2c(C)c1C |  | 15800 nM (active)
COc1ccccc1CNC(=O)COc1ccc(C)cc1 | -5.69 | 
O=C(Nc1ccc(-c2nc3cccnc3s2)cc1)c1ccc(Cl)nc1 |  | 888 nM (active)
COc1ccccc1OCCCC(=O)NCc1ccco1 | 0.655 | 
Cc1ccc(C#N)c(SCC(=O)Nc2nccs2)n1 |  | 791 nM (active)
N#CC/C(N)=N/NC(=O)CCCNc1ncc(C(F)(F)F)cc1Cl |  | 19900 nM (active)
COc1ccc(S(=O)(=O)NC(C(=O)NCCc2ccccn2)C(C)C)cc1 (stereo not given) | 1.37 | 
CC(C)C(NC(=O)c1ccc([N+](=O)[O-])cc1Cl)C(=O)N1CCCC1 (stereo not given) | -2.39 | 
COc1ccc(/C=C\C(=O)c2c(O)ccc3c(C)cc(=O)oc23)cc1OC | -38.2 | 
CC(=O)Nc1ccc(NC(=O)COc2ncnc3ccccc23)cc1 | 4 | 
O=C(NNC(=O)C1COc2ccccc2O1)c1ccccc1O (stereo not given) | -4.84 | 
CCOC(=O)c1ccccc1NC(=O)CSc1nnc(Cc2cccn2C)n1-c1ccc(F)cc1 | -11.2 | 
Cc1cc(C)c2c(N)c(C(=O)Nc3ccc([N+](=O)[O-])cc3)sc2n1 |  | 499 nM (active)
COc1ccc(OC)c(S(=O)(=O)N2CCN3CCCC3C2)c1 (stereo not given) | 0.203 | 
Cc1nnc2n(c1=O)N=C(c1ccc(Cl)cc1)CS2 |  | 888 nM (active)
COCCn1c(SCc2ccc(C(=O)OC)o2)nc2cc(Cl)ccc2c1=O | -6.53 | 
CCCCn1c(Nc2ccc(OC)cc2)nc2ccccc21 | 5.74 | 
CN(C)C(CNC(=O)CNC(=O)c1ccc2ccccc2c1)c1ccccc1 (stereo not given) | -1.55 | 
